# Screen size: about 330,000 compounds; about 7,700 (2.3%) were called active. About 26% were inconclusive and are not listed. The sample holds actives, similar compounds and a random draw of the others, so the mix is not that of the screen. The call rests on the fitted dose curve; in most records, active means well fitted inhibition curve with a large enough effect; inconclusive means small, poorly fitted or top-dose-only effect, or effect the other way; inactive means flat fitted curve, though single readings scatter.
# Test: qHTS screen for small molecules that inhibit ELG1-dependent DNA repair in human embryonic kidney (HEK293T) cells expressing luciferase-tagged ELG1; further: nearly all actives have a fitted effect of over 55% in size
# Details: HEK293T ELG1-luciferase reporter, luminescence, 16 h, DNA damage induced by 5-fluorouridine; series mostly up to 46.1 µM; activity change, negative = inhibition: at the top concentration
# Procedure, shortened: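 Reporter activity after DNA damage by 5-fluorouridine is monitored. Compound-treated cells incubate 16 hr at 37 °C, then ONE-Glo is added for 30 min before luminescence reading.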
# On the % scale 0 is the no-effect control and ±100 the full control effect; potency means the concentration at half of the fitted maximal effect.
Compound,"activity change, negative = inhibition",Potency
Cc1nn(-c2ccccc2)c(C)c1NC(=O)COC(=O)c1cc(Cl)ccc1O,11.5% (inactive),–
COc1ccc(NC(=O)CN(Cc2ccccc2)S(C)(=O)=O)cc1OC,0.322% (inactive),–
CCc1nc2ccccc2c(C(=O)NCc2ccc(OC)cc2)c1C,-3.67% (inactive),–
CCOC(=O)C1=CN(Cc2ccc(Br)cc2)S(=O)(=O)N(C)C1C (configuration not stated),5.04% (inactive),–
O=C(CCc1nc(-c2ccccc2)no1)Nc1cccc(C(=O)NC2CC2)c1,-26.2% (inactive),–
CCCn1c(C(C)Nc2nc(-c3ccc(C)cc3)cs2)nc2cc(Cl)c(N3CCCCC3)cc21 (configuration not stated),16.4% (inactive),–
COc1ccc(NC(=O)C2=NNC(=O)CC2)cc1S(=O)(=O)N1CCCCC1,0.964% (inactive),–
CCCN(CC1CC1)C(=S)NC(=O)c1ccccc1Br,-17.4% (inactive),–
CC1CC(C)CN(C(=O)COC(=O)c2ccc3ncsc3c2)C1 (configuration not stated),22.9% (inactive),–
O=C(c1cccs1)n1nc(NCc2ccccc2)nc1NCc1ccccc1,–,25.9 µM (active)
O=C1C=C(c2ccnc3cc(Cl)ccc23)C[C@@H](c2ccc3c(c2)OCO3)C1,5.67% (inactive),–
CCn1nc(C)c(CNC(=O)C2CCC(=O)N(Cc3cccc(F)c3)C2)c1C (configuration not stated),-6.48% (inactive),–
O=C(NCC(c1ccco1)N1CCc2ccccc21)c1cccc(F)c1 (configuration not stated),-6.47% (inactive),–
COc1ccc(NC(=O)CN(C)C(=O)c2cc(-c3ccc(C)o3)nc3ccccc23)cc1,–,20.6 µM (active)
Cc1cc(C)c(S(=O)(=O)N2CCC(C(=O)OCc3c(C)noc3C)CC2)c(C)c1,2.81% (inactive),–
COc1cc(-c2nc(S(=O)(=O)c3ccc(Cl)cc3)c(N(C)C)o2)cc(OC)c1OC,–,8.2 µM (active)
Cc1cccc2cc(CN(Cc3nnnn3Cc3ccccc3)C3CCCC3)c(=O)[nH]c12,–,20.6 µM (active)
O=C(Nc1nc(-c2ccc3c(c2)OCO3)cs1)c1ccncc1,–,7.08 µM (active)
CCc1[nH]nc(C(=O)N2CCCC(CO)(Cc3ccc(F)cc3F)C2)c1C (configuration not stated),2.52% (inactive),–
COc1cc(/C=C2\SC(=O)NC2=O)ccc1OCc1ccc(Cl)nc1,13.8% (inactive),–
CCCNC(=O)Nc1ccccc1C(=O)Nc1ccc(OC)cc1,23.7% (inactive),–

Compound,"activity change, negative = inhibition",Potency
Cc1ccc(C)c(S(=O)(=O)N2CCN(c3ncnc4sccc34)CC2)c1,–,1.83 µM (active)
O=C(Nc1ccccc1N1CCOCC1)c1ccc(OCc2cscn2)cc1,-20.9% (inactive),–
COc1cccc(NC(=O)CCc2nnc3ccc(N4CCC(C)CC4)nn23)c1,-10.8% (inactive),–
Nc1c(Cl)cc(-c2csc(N3CCCC3c3nc4cc(Cl)c(Cl)cc4n3CCOCCO)n2)cc1Cl (configuration not stated),-9.47% (inactive),–
CCCCC(CC)CNCc1cccn1CCN1CCOCC1 (configuration not stated),-7.51% (inactive),–
COCCN1C(=O)C(=O)/C(=C(/O)c2ccc(S(=O)(=O)N3CCCCC3)cc2)C1c1ccc(OC)c(OC)c1 (configuration not stated),6.1% (inactive),–
O=C(CCc1nnc2ccc(NCc3ccco3)nn12)Nc1cc(F)ccc1F,7.8% (inactive),–
O=C(COc1ccc(S(=O)(=O)Nc2cccc(C(F)(F)F)c2)cc1)N1CCOCC1,-4.33% (inactive),–
O=C(Nc1ccccc1F)c1ccc(S(=O)(=O)N2CCCCCC2)cc1,-0.132% (inactive),–
CC(Oc1cc2oc(=O)c3c(c2cc1Cl)CCCC3)C(=O)NCc1ccncc1 (configuration not stated),-16.7% (inactive),–
Cc1ccccc1SCC(=O)OCC(=O)N1CC(=O)Nc2ccccc21,0% (inactive),–
COc1cccc(C(=O)Nc2nnc(S(=O)(=O)N3CCOCC3)s2)c1,18.7% (inactive),–
NC(=O)c1cc(-c2cccnc2)nc2ccc(Br)cc12,-0.487% (inactive),–
CCCC(=O)Nc1cccc(NC(=S)NC(=O)C(C)Oc2ccc(Cl)cc2Cl)c1 (configuration not stated),–,20.6 µM (active)
COc1ccc(CCC(=O)N2CCN(S(=O)(=O)c3ccc(OC)cc3)CC2)cc1,-5.8% (inactive),–
COc1cc(OC)cc(-c2c(C#Cc3ccsc3)c3cc(-c4ccc(OC)cc4F)ccc3n2C)c1,20.3% (inactive),–
COc1ccc(N(C(=O)c2snc(C(N)=O)c2N)C(C(=O)NC2CCCC2)c2ccc(C)o2)c(OC)c1 (configuration not stated),-8.34% (inactive),–
COc1ccc(S(=O)(=O)N2CCCCCC2)cc1NC(=O)Cc1ccc(OC)c(OC)c1,–,18.3 µM (active)
CCCCNC(=O)c1cn(CC)c2cc(N3CCN(C(=O)c4ccco4)CC3)c(F)cc2c1=O,–,14.6 µM (active)
CCCCNc1nc2c(c(=O)n(C)c(=O)n2C)n1Cc1cccc(OC)c1,–,5.17 µM (active)
Cc1nn(-c2ccccc2)c(C)c1NC(=O)CCl,-3.28% (inactive),–

Compound,"activity change, negative = inhibition",Potency
CCn1ccnc1CN1CCCC(C(=O)c2ccc3c4c(cccc24)CC3)C1 (configuration not stated),8.93% (inactive),–
CCNS(=O)(=O)c1ccc(CCC(=O)N2CCN(c3cc(Cl)ccc3C)CC2)cc1,–,11.6 µM (active)
COCCOC(=O)C1=C(C)N=c2s/c(=C\c3cccs3)c(=O)n2C1c1cccs1 (configuration not stated),–,14.6 µM (active)
O=C(C(NS(=O)(=O)c1cccc2nsnc12)c1ccccc1)N1CCN(c2ccccn2)CC1 (configuration not stated),-14.9% (inactive),–
COc1ccccc1S(=O)(=O)NCc1ccc(C(=O)N(C)Cc2ccc(F)cc2)cc1,-22% (inactive),–
O=S(=O)(c1ccc(Cl)cc1)c1nc(-c2ccco2)oc1N1CCCCC1,-29% (inactive),–
CN1/C(=C\C(=O)c2cccnc2Cl)C(C)(C)c2ccccc21,11.6% (inactive),–
COc1ccc(/C=C/C(=O)NC(=S)N2CCCC(C(N)=O)C2)cc1 (configuration not stated),12.9% (inactive),–
O=C(NCCN1CCOCC1)c1cccc(S(=O)(=O)Nc2ccc(F)cc2)c1,4.32% (inactive),–
COc1ccccc1CC(=O)NCCc1c[nH]c2ccccc12,-6% (inactive),–
COc1cccc(-c2nc(CS(=O)(=O)CC(=O)NCCc3ccc(OC)c(OC)c3)c(C)o2)c1,-23.3% (inactive),–
c1csc(CN2CCN(Cc3cccs3)C2c2cccs2)c1,12.2% (inactive),–
CCc1cccc(NC(=O)CCC(=O)O)c1,4.12% (inactive),–
CCOc1ccc(N(CC)S(=O)(=O)c2cccc3nsnc23)cc1,-15.1% (inactive),–
Cc1ccc(S(=O)(=O)Nc2ccc(F)c(S(=O)(=O)N3CCOCC3)c2)cc1,-19.8% (inactive),–
COCCN(CCOC)c1nc(N)c2c(N)nc3c(c2c1C#N)CC(=O)N3Cc1ccc(Cl)cc1,–,5.17 µM (active)
COc1ccc(N2CCN(C3CCCCC3NS(=O)(=O)c3ccccc3)CC2)cc1 (configuration not stated),-5.22% (inactive),–
O=C(NC1CCCCCC1)C1CCN(C(=O)c2ccc(Cl)cc2)CC1,0.0569% (inactive),–
COc1ccc(C(=O)Nc2ccc3nc(N4CCCCC4)cc(C)c3c2)cc1OC,–,23.1 µM (active)
Cc1ccc(C2=NN(C(=O)COc3ncnc4ccccc34)C(c3ccco3)C2)cc1 (configuration not stated),6.64% (inactive),–
